One test has as its target Albumin (Bos taurus) (UniProt P02769). Briefly: compounds binding labelled BSA control protein – biochemical, small-molecule microarray, Alexa647 label, 635/667 nm fluorescence, artefact control for SMM control protein annotation, profiling panel (AID 1118).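 Also: score merges 667 nm emission intensity and signal-to-noise per printed compound spot.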 To be noted: BSA-A647 binding, fluorescence 635 nm, higher = more signal.
Test [1] in a line: probe aXIP binding to arrayed compounds – biochemical, NeuroSMM set, 635/667 nm fluorescence, primary screen (AID 1119).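 Also: probe is the protein aXip251-270 applied at 1 µg/mL to compound-printed slides; binding of probe to printed compounds measured as 667 nm fluorescence plus signal to noise.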 Conditions: small-molecule microarray, higher = more signal, called active from +8 up or from −8 down.
Test [2] is described as follows: probe aNOTCH3 binding on compound microarray – biochemical, small-molecule microarray, 635/667 nm fluorescence, primary screen (AID 1120).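 Also: probe is a biotin-tagged antibody raised against NOTCH3 rather than NOTCH3 protein; score merges spot fluorescence near 667 nm with spot signal to noise.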 To be noted: higher = more signal.
Test [3] is described as follows: probe aNOTCH2 binding on compound microarray – biochemical, small-molecule microarray, 635/667 nm fluorescence, primary screen (AID 1121).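 Also: score merges feature fluorescence read at 667 nm with its signal to noise.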 Conditions: higher = more signal.
Test [4] deals with Carbonic anhydrase 2 (Homo sapiens) (UniProt P00918). Description: compounds binding carbonic anhydrase 2 – biochemical, small-molecule microarray, Alexa647-labelled CAII, profiling panel (AID 1122). To be noted: CAII-A647 binding fluorescence, higher = more signal.
A short description of test [5]: COS7 lysate on small-molecule microarray, probe aHis, 635 nm (AID 1123).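 Also: z-score combines 667nm fluorescence intensity with signal-to-noise per printed compound spot.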 Conditions: COS7 cell lysate, fluorescence, higher = more signal.
Test [6] is described as follows: probe aLAP1 signal on lysate-treated microarray – cell lysate, small-molecule microarray, COS7 lysate, primary screen (AID 1124).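 Also: lysate comes from COS7 cells expressing LAP1 and is applied at 0.3 µg/mL; score merges spot fluorescence near 667 nm with signal-to-noise over triplicate slides.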 To be noted: probe aLAP1, fluorescence, higher = more signal.
Another test relates to Sam68 (KHDRBS1). Description: compounds binding KHDRBS1 protein – biochemical, small-molecule microarray, 635 nm fluorescence, primary screen (AID 1125).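 Also: score merges 667 nm channel intensity with signal to noise over triplicate slides.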 To be noted: higher = more signal.
Test [7] relates to Chordin-like protein 2 (CHRDL2). Briefly: compounds binding chordin-like 2 – biochemical, small-molecule microarray, 635 nm fluorescence, primary screen (AID 1126).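 Also: printed compound slides probed with Chrdl2 protein at 4 µg/mL for 1 h at 4 C; score merges 667 nm emission intensity with signal to noise over three replicate slides.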 To be noted: fluorescence 635 nm, higher = more signal.
The target of test [8] is Concanavalin-A (Canavalia ensiformis) (UniProt P02866). Description: compounds binding concanavalin A lectin – biochemical, small-molecule microarray, Alexa647 label, 635 nm, artefact control for SMM control protein annotation, primary screen (AID 1127).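 Also: z combines 667 nm emission intensity with signal-to-noise across three replicate slides.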 Conditions: ConA-A647 binding fluorescence, higher = more signal.

Active and inactive are the calls of the source.

Sequence of Concanavalin-A (Canavalia ensiformis) (P02866 whole entry, looked up): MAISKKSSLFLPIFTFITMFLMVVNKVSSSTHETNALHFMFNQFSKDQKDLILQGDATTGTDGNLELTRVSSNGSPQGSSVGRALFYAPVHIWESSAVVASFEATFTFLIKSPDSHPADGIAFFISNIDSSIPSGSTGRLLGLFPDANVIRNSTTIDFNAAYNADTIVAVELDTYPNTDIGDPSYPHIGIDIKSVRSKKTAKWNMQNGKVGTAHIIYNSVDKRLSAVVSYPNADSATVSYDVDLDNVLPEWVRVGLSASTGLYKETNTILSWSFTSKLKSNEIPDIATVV
Sequence of Albumin (Bos taurus) (P02769 whole entry, looked up): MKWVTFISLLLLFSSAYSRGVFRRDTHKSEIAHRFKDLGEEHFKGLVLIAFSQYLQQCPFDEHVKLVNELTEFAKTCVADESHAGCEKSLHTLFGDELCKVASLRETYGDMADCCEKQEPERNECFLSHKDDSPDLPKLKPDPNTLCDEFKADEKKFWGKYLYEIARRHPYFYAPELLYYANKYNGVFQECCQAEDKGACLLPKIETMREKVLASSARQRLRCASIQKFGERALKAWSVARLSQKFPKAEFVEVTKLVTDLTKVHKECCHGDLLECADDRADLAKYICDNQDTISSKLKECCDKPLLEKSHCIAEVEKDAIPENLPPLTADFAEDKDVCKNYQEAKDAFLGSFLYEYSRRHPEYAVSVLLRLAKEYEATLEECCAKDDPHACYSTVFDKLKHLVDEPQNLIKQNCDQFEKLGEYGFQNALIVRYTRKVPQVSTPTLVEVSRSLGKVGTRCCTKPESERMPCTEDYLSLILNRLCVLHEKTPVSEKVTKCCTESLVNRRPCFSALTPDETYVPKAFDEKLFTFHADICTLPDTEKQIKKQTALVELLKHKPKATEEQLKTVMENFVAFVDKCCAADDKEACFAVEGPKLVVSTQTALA

As for `COCCOC(=O)N1C(=O)[C@@]2(c3cc(C#CC4(O)CCCCCC4)ccc31)[C@H](c1ccc(O)cc1)N1[C@H](c3ccccc3)[C@H](c3ccccc3)OC(=O)[C@H]1[C@@H]2C(=O)Nc1nc2ccccc2s1`, the composite z-score amounted to 0.873 with Albumin (Bos taurus); 0.499 in test [2]; 0.203 in test [3]; 0.362 in test [4]; 1.85 in [5]; 0.552 in [6]. Also, the composite z-score was 1.32 in the test on Sam68 (KHDRBS1), 0.524 in test [7] and 0.785 in test [8]. Besides, the composite Z-score in test [1] was 0.0656 (inactive).
Consider `[N-]=[N+]=NCc1ccccc1[C@@H]1OC(c2ccc(OCCCO)cc2)=N[C@]1(CCS(=O)(=O)c1ccccc1)C(=O)NCc1ccccc1`, for which the composite z-score came to 0.732 with Albumin (Bos taurus); 0.946 in test [2]; 0.257 in test [3]; 0.694 in test [4]; 1.89 in [5]; 1.77 in test [6]. Moreover, the composite z-score in the test with Sam68 (KHDRBS1) turned out to be 1.3; in test [7] it was 0.518; in [8] it was 1.11. In addition, in test [1], the composite Z-score is 0.0035 (inactive).
For the molecule `CCCC=C(CCC)[C@@H](NC(=O)Oc1ccc(F)cc1)c1ccc(C(=O)OC)cc1`, the composite z-score with Albumin (Bos taurus) was 0.673; in test [2], 0.209; in [3], -0.0817; in test [4], 0.31; in test [5], 1.9; in test [6], 0.0052. For the same molecule, the composite z-score was 1.19 with Sam68 (KHDRBS1), -0.813 in test [7] and 0.977 in [8]. The composite Z-score in test [1] is -0.594 (inactive).
Consider `CCCCN1CC=CC23O[C@@H]4C=CCOC(=O)[C@@H]4[C@H]2C(=O)N(CCCCCO)[C@@H]3C1=O` (stereo not given in full), for which the composite z-score is 0.914 with Albumin (Bos taurus); -0.199 in [2]; -0.0422 in test [3]; 0.858 in [4]; 1.8 in [5]; 1.3 in [6]. For the same molecule, the composite z-score with Sam68 (KHDRBS1) was -0.445; in test [7], -0.769; in [8] it was -1.08. For the same molecule, the composite Z-score in [1] is 0.102 (inactive).
Regarding `C=C(COC)/C(=C/C[C@@H](OC(C)=O)c1ccc(CO)o1)c1cnc2ccccc2c1`, the composite z-score was found to be 0.555 in the test with Albumin (Bos taurus); 0.25 in test [2]; 0.0616 in [3]; 0.944 in test [4]; 0.229 in test [5]; 0.846 in [6]. Besides, the composite z-score amounted to 1.29 in the test with Sam68 (KHDRBS1), 1.39 in test [7] and 1.2 in [8]. Besides, the composite Z-score in test [1] was 0.319 (inactive).
For the molecule `O=C1O[C@H](c2ccccc2)[C@H](c2ccccc2)N2[C@H]1[C@@H](C(=O)NC[C@H](O)c1ccccc1)[C@]1(C(=O)Nc3ccccc31)[C@H]2c1ccc(OCCO)cc1`, the composite z-score with Albumin (Bos taurus) was 0.466; in test [2], -0.0647; in test [3], -0.082; in [4] it was 0.59; in [5] it was 1.67; in test [6] it was 0.218. The figures for the composite z-score (in the test on Sam68 (KHDRBS1); in [7]; in test [8]) were 1.31, 0.25 and 1.14, respectively. For the same molecule, the composite Z-score in test [1] was -0.249 (inactive).
For the molecule `COCCCNC(=O)[C@@]1(Cc2ccccc2)N=C(c2ccc(OCCCO)cc2)O[C@H]1c1ccccc1`, the composite z-score is 0.893 with Albumin (Bos taurus); 0.374 in test [2]; 0.308 in [3]; 0.79 in test [4]; 2.9 in test [5]; -0.0127 in test [6]. For the same molecule, the composite z-score in the test with Sam68 (KHDRBS1) was 1.29; in test [7] it was -1.1; in test [8], 1.12. Moreover, the composite Z-score in test [1] was 1.14 (inactive).
Take `C=C(CCCC)C(=O)CC[C@@H](OC(=O)c1cccnc1)c1ccc(CO)o1`: the composite z-score with Albumin (Bos taurus) is 0.477; in test [2], 0.205; in test [3], -0.127; in test [4] it was 0.618; in [5], 0.28; in test [6], 0.194. For the same molecule, the results for the composite z-score (in the test on Sam68 (KHDRBS1); in test [7]; in test [8]) were 1.31, 0.844 and 1.02, respectively. Besides, the composite Z-score in [1] is -0.261 (inactive).
As to `C#CCNC(=O)[C@H](Cc1ccccc1)NC(=O)CCC(=O)O`, the composite z-score is -1.09 with Albumin (Bos taurus); -0.262 in [2]; -0.161 in test [3]; -0.124 in test [4]; -0.301 in [5]; 0.236 in test [6]. In addition, the composite z-score is -1.74 in the test on Sam68 (KHDRBS1), -0.471 in test [7] and -1.83 in test [8]. Moreover, the composite Z-score in test [1] is 1.42 (inactive).
On to `C=CC[C@]1(C(=O)N2CCCCC2)N=C(c2ccc(OCCCO)cc2)O[C@H]1c1ccccc1`, for which the composite z-score is 0.579 in the test with Albumin (Bos taurus); 0.748 in [2]; 0.429 in [3]; 0.63 in test [4]; 2.04 in [5]; 0.488 in test [6]. Also, the composite z-score turned out to be 1.31 with Sam68 (KHDRBS1), 0.238 in test [7] and 0.387 in [8]. Also, in [1], the composite Z-score is 0.458 (inactive).
Take `CCOC(=O)C[C@H]1[C@H](OC(=O)Cc2ccc3c(c2)OCO3)[C@@H](NC(=O)c2ccc(-c3ccccc3)cc2)c2cc(OCCCO)ccc2N1C(=O)Cc1ccc(OC)cc1`: the composite z-score was found to be 0.641 with Albumin (Bos taurus); 0.121 in [2]; 0.0126 in test [3]; 0.0713 in test [4]; 0.365 in [5]; 0.597 in [6]. Further, the composite z-score in the test on Sam68 (KHDRBS1) is 0.843; in [7] it was 0.236; in test [8] it was 0.152. Moreover, in test [1], the composite Z-score is 0.0844 (inactive).
On to `C=CC[C@]1(C(=O)NCCCOC)N=C(c2ccc(OCCCO)cc2)O[C@H]1c1ccccc1N=[N+]=[N-]`, for which the composite z-score in the test with Albumin (Bos taurus) came to 0.958; in test [2], 0.205; in [3], 0.0494; in test [4], 0.726; in test [5], 3.06; in test [6] it was 0.397. Further, the composite z-score in the test on Sam68 (KHDRBS1) was 1.31; in [7], -0.0877; in test [8] it was 0.982. For the same molecule, in test [1], the composite Z-score was 0.484 (inactive).
Consider `COc1ccc(NN2C(C(O)c3ccc([N+](=O)[O-])cc3)C=CC3C(=O)N(C4CCCCC4)C(=O)C32)cc1` (stereo not given), for which the composite z-score is 0.424 with Albumin (Bos taurus); 0.178 in test [2]; -0.115 in test [3]; 0.561 in test [4]; 1.48 in test [5]; -0.0699 in test [6]. Also, the composite z-score in the test on Sam68 (KHDRBS1) is 1.23; in [7], -0.261; in [8], 0.505. In test [1], the composite Z-score was 0.601 (inactive).
For `O=C1C[C@]2(c3ccc([N+](=O)[O-])cc3)C(=O)N(CCN3CCOCC3)c3cc(CO)ccc3[C@H]2N1C1CCCCC1`, the composite z-score is 0.883 in the test with Albumin (Bos taurus); -0.221 in [2]; -0.0904 in [3]; 0.646 in [4]; 0.294 in test [5]; -0.467 in test [6]. Also, the composite z-score was 0.197 with Sam68 (KHDRBS1), -0.337 in test [7] and -0.172 in [8]. In test [1], the composite Z-score was -0.598 (inactive).

Values taken from PubChem BioAssay.
